Laboratory results as given in PubChem BioAssay (NCATS).
Records with an inconclusive call do not appear. Entries that show only a call come without a potency. Activity calls are given as the source filed them. The call rests on the fitted dose curve; in most records, active means well fitted inhibition curve with a large enough effect; inconclusive means small, poorly fitted or top-dose-only effect; inactive means flat fitted curve, though single readings scatter.

These compounds were tested on 3D7 (assay: qHTS profiling for inhibitors of Plasmodium falciparum proliferation (AID 504749; further: nearly all actives have a fitted effect of over 60% in size)). Details: P. falciparum in erythrocytes, SYBR Green DNA, 72 h; series mostly up to 28.7 µM.
How it was run: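 Parasite proliferation within erythrocytes, 72 h exposure. Endpoint: SYBR Green I fluorescence after overnight lysis at room temperature. Controls: 0.29 uM artemisinin, DMSO.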
Potency means the concentration at half of the fitted maximal effect.

| Compound | Potency |
| --- | --- |
| OCCOC[C@H]1O[C@H](OCCO)[C@H](OCCO)[C@@H](OCCO)[C@@H]1OCCO (tested in a mixture with another compound) | inactive |
| C[S+](C)CC[C@H](N)C(=O)O | inactive |
| CC[C@@H]1/C=C(\C)C[C@H](C)C[C@H](OC)[C@H]2O[C@@](O)(C(=O)C(=O)N3CCCC[C@H]3C(=O)O[C@H](/C(C)=C/[C@@H]3CC[C@H](Cl)[C@H](OC)C3)[C@H](C)[C@@H](O)CC1=O)[C@H](C)C[C@@H]2OC | inactive |
| NC(=O)C1CC2(NC(=O)NC2=O)c2cc(F)ccc2O1 (stereo unspecified) | inactive |
| CN1[C@@H]2CC[C@@H]1CC(OC(=O)[C@H](CO)c1ccccc1)C2 (stereo partly specified) | inactive |
| CC[C@@]1(O)C[C@H](O[C@H]2C[C@@H](N(C)C)[C@@H](O[C@H]3C[C@@H](O)[C@@H](O[C@H]4CCC(=O)[C@@H](C)O4)[C@@H](C)O3)[C@@H](C)O2)c2c(cc3c(c2O)C(=O)c2c(O)cccc2C3=O)[C@H]1C(=O)OC | 126 nM (active) |
| CCCCCCCCCCCC(=O)OCC(O)C1OCC(O)C1O (stereo unspecified) | inactive |
| C/C1=C2/[N-]C(C(CC(N)=O)[C@@]2(C)CCC(=O)NCC(C)OP(=O)([O-])O[C@H]2[C@@H](O)[C@@H](n3cnc4cc(C)c(C)cc43)O[C@@H]2CO)[C@]2(C)N=C(/C(C)=C3N=C(/C=C4N=C1C(CCC(N)=O)C\4(C)C)[C@@H](CCC(N)=O)[C@]\3(C)CC(N)=O)[C@@H](CCC(N)=O)[C@]2(C)CC(N)=O.CC(=O)O.[Co] (stereo partly specified) | inactive |
| CC1(C)OC[C@@H]2O[C@@]3(C(=O)O)OC(C)(C)O[C@@H]3[C@@H]2O1 | inactive |
| Cc1ccccc1N1C(=O)c2cc(N)ccc2N/C1=C\F | inactive |
| CCC(C(=O)O)C1OC(C(C)C(O)C(C)C(=O)C(CC)C2OC3(C=CC(O)C4(CCC(C)(C5CCC(O)(CC)C(C)O5)O4)O3)C(C)CC2C)C(C)CC1C (stereo unspecified) | 100 nM (active) |
| O=C1C(I)=CC(=C(c2cc(I)c(O)c(I)c2)c2ccccc2C(=O)O)C=C1I | inactive |
| NC(=O)NC(CCC(=O)O)C(=O)O (stereo unspecified) | inactive |
| COC1CC2CCC(C)[C@](O)(O2)C(=O)C(=O)N2CCCCC2C(=O)OC(C(C)CC2CCC(O)C(OC)C2)CC(=O)C(C)/C=C(/C)C(O)C(OC)C(=O)C(C)CC(C)C=CC=C/C=C\1C (stereo partly specified) | 2000 nM (active) |
| CC(=O)OCC(=O)[C@@]1(O)CCC2C3C[C@H](C)C4=CC(=O)C=CC4(C)C3C(O)CC21C (stereo partly specified) | inactive |
| CN[C@H](C)CCC=C(C)C | 316 nM (active) |
| CC1(C)C2CC[C@]1(C)[C@@H](O)C2 | inactive |
| OCC1O[C@H](Oc2ccc(O)cc2)C(O)C(O)C1O (stereo partly specified) | inactive |
| Nc1nc(F)nc2c1ncn2[C@@H]1O[C@H](CO)[C@@H](O)[C@H]1O | inactive |
| CC1OC(OC2CCC3(C)C(CCC4C3CC(O)C3(C)C(C5=CC(=O)OC5)CCC43O)C2)CC(O)C1OC1CC(O)C(OC2CC(O)C(OC3OC(CO)C(O)C(O)C3O)C(C)O2)C(C)O1 (stereo unspecified) | inactive |
| CC1OC(OCC2OC(Oc3c(-c4ccc(OCCO)c(OCCO)c4)oc4cc(OCCO)cc(O)c4c3=O)C(O)C(O)C2O)[C@@H](O)C(O)C1O (stereo partly specified) | inactive |
